Source: PubChem BioAssay
HCV inhibitor: blocks hepatitis C virus; 340,000 compounds, 3.4% hits; Huh7.5.1 HCVcc-Cre infection, luciferase reporter, 44 h; Potency, µM (highest dose often 41.8 µM), for inactives: at the highest dose activity change, negative = inhibition, usual class: inhibitors; AID 651820; active = well fitted inhibition curve with a large enough effect; inconclusive = small, poorly fitted or top-dose-only effect, or another doubt; inactive = no such curve, though single readings can be large or run the other way; also: potency is read from the fitted curve at half-maximal effect
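Antiviral activity was scored by luciferase reporter output from cells infected with HCVcc-Cre (~0.5 moi) in presence of compound, 44 h infection period, cells seeded 1,000/well 4 h prior.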
FMDV inh: foot and mouth disease virus antiviral activity. 410,000 compounds, 1.2% hits. AID 1159524. Potency, µM (series often up to 57.9 µM), inactives show at the highest dose activity change, negative = inhibition, usual class: inhibitors. FMDV antiviral cell-based qHTS; calls by dose curve; tested in HEK293T cells; also: read-out not given here; potency is read from the fitted curve at half-maximal effect; nearly all actives have a fitted effect of over 45% in size
HCMV antiviral: inhibitors of human cytomegalovirus. HFF cells, HCMV-luciferase reporter, 72 h; active compounds read low. 410,000 compounds, 4.5% hits. activity change, negative = inhibition, % at 57.5 µM; in the data active = activity change below about -60%; inconclusive = no clear call, values can overlap the other calls; inactive = above about -39%
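Two-dose cell screen: HFF monolayers treated with compounds and infected with luciferase-expressing HCMV at 1 PFU/cell, 72 h at 37C, then lysed for luciferase measurement.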
Lassa entry inh: blocks Lassa virus binding to or entry into cells; AID 540256; 300,000 compounds, 1.2% hits; Lassa virus pseudotype entry inhibition, cell reporter; Potency, µM (titrated, usually from 37.9 µM), for the others: top-dose activity change, negative = inhibition, actives largely listed as inhibitors; calls by dose curve; tested in HEK293 cells; also: potency is read from the fitted curve at half-maximal effect; nearly all actives have a fitted effect of over 50% in size
MARV entry inh: inhibitors of Marburg virus binding or cell entry | 300,000 compounds, 1.8% hits | Marburg virus pseudotyped entry inhibition, cell reporter | AID 540276 | Potency, µM (top dose mostly 37.8 µM), inactives show at the top dose activity change, negative = inhibition, usual class: inhibitors; calls by dose curve; tested in HEK293 cells; also: potency is read from the fitted curve at half-maximal effect
Starred values were filed as active, the others as inactive; ? = inconclusive; · = no result given; + = active, no number; ! = not confirmed by another sample; [ ] = another dose, or the depositor's remark. In the library only some 7.9% were active in any assay of this set; here they are far more common. % is scaled to controls: 0 for no effect and ±100 for the full control effect.

SMILES	HCV inhibitor	FMDV inh	HCMV antiviral	Lassa entry inh	MARV entry inh
CN1C(=O)/C(=C/c2coc3ccc(O)cc3c2=O)SC1=S	5.5%	37.1%	-38.3	·	·
CCOC(CNC(=O)c1ccc2c(c1)ncn2-c1cccc(F)c1)OCC	11.5%	15.1%	1.7	2.1%[46.1 µM]	?
COc1cc(=O)n2c(c1C(=O)N(C)Cc1nonc1C)CCN(Cc1ccccc1Cl)CC2	·	-13.5%	·	·	·
O=C(CCNC(=O)Cn1ccc2ccccc2c1=O)NCCc1ccc(Cl)cc1	6.7%	-18.3%	-16.1	-2.7%	?
CCc1ccccc1NC(=O)Cn1ccn(-c2cc(C)cc(C)c2)c(=O)c1=O	·	2.8%	-64.0*	3.1%[46.1 µM]	·
CCCC(=O)Nc1nc(-c2ccc(OC)cc2)cs1	?	-10.6%	15.1	-5.9%	?
O=C(N/N=C/c1ccccc1)c1ccc2c(c1)OCO2	-6.9%	-10.6%	?	·	·
COc1ccc(OC)c(-n2cnc3cc(C(=O)NCCc4ccccc4)ccc32)c1	·	31.8%	22.1	6.8%[46.1 µM]	·
CCc1ccc(C(=O)NNc2cc(Cl)ccc2Cl)cc1	?	-24.5%	-68.1*	·	·
Cc1ccc(N2C(=O)CSC23C(=O)N(CC(=O)Nc2ccc(C)cc2C)c2ccccc23)cc1 (stereo not given)	·	-4.6%	-6.2	-3.4%[46.1 µM]	·
CC1CC(C)(C)NC(=S)N1CCCC(=O)Nc1ccc(Cl)cc1 (stereo not given)	10.0%	-17.2%	-12.8	-25.6%	0.7%[46.1 µM]
Cc1cnc(C)c(-c2cccc3c2OC(CNC(=O)c2cc(C)on2)C3)n1 (stereo not given)	·	15.4%	·	·	·
Cc1ccc2nc(-c3ccc(NS(=O)(=O)c4ccccc4)cc3)sc2c1	-28.7%	75.3%	-11.0	-4.5%	?
Cc1ccc(/C=C/C(=O)NCc2ccc3c(c2)OCO3)o1	1.1%	27.4%	-62.4*	1.4%	7.4%
O=C(Nc1cccc(C(F)(F)F)c1)N1CCC(c2nc(-c3ccc(F)cc3)no2)CC1	11.2µM*	?	?	22.7%[14.3 µM]	?
CCOc1ccc(N(C(=O)/C=C/C(=O)Nc2cc(C)on2)C(C(=O)NC2CCCC2)c2ccccc2C)cc1 (stereo not given)	16.4%	?	-93.2*	·	·
CCOC(=O)c1sc(NC(=O)CCN2CCN(CC)CC2)c(C(=O)OCC)c1C	10µM*	-6.1%	6.0	18.2%	?
COc1cc(/C=C/C(=O)c2cccc([N+](=O)[O-])c2)cc(OC)c1OC	11.2µM*	28.2µM*	-24.4	?	?
O=C(CCS(=O)(=O)Cc1cccc(Cl)c1)NCCc1ccccc1	-2.8%	22.0%	8.5	·	·
CCOC(=O)[C@]12CCC=C1N(Cc1ccccc1)C(=O)[C@H](CC(=O)NCc1ccc(OC)c(OC)c1)C2	·	-26.9%	16.6	·	·
COc1ccc(-c2c3c(cc(C)[n+]2[O-])oc2ccc(OC)cc23)cc1	-10.6%	28.2µM*	-91.4*	?	-21.6%
O=C(NCCCN1CCCCCC1)c1ccc2c(Cl)c3c(nc2c1)CCCC3	0.631µM*	-5.5%	?	?	?
Cc1cccc(N2CCN(C(=O)C3CCN(c4ncnc5c4nc4n5CCCCC4)CC3)CC2C)c1 (stereo not given)	5.62µM*	31.6µM*	-96.1*!	10µM*	?
O=C(c1ccccc1F)N(Cc1cc2cc3c(cc2nc1N1CCOCC1)CCC3)CC1CCCO1 (stereo not given)	·	16.4%	·	·	·
CCS(=O)(=O)c1nc(S(=O)(=O)c2ccc(C)cc2)c(N2CCC3(CC2)OCCO3)s1	17.8%	14.4%	-31.7	·	·
SMILES	HCV inhibitor	FMDV inh	HCMV antiviral	Lassa entry inh	MARV entry inh
CN1CCCC(CC2Oc3ccccc3Sc3ccccc32)C1 (stereo not given)	11.2µM*	-8.2%	?	?	?
CCc1nnc(NC(=O)CCC(=O)NCc2ccccc2Cl)s1	3.5%	-17.2%	11.7	·	·
CCOC(=O)c1cccn1C1C(=O)N(Cc2ccc(C(F)(F)F)cc2)c2ccc(OC(F)(F)F)cc21 (stereo not given)	·	·	-13.1	·	·
Cc1ccc(S(=O)(=O)N2CCC(CN3C(=O)c4cccc5cccc(c45)C3=O)CC2)cc1	?	-12.0%	-16.8	-14.3%	-13.2%
Cc1ccc2occ(/C=N/NC(=O)c3ccc(Cl)cc3)c(=O)c2c1	-2.5%	-16.9%	-65.2*	0.1%	11.4%
O=C(NCCn1ccc2ccccc21)c1ccc(Cl)cc1	·	45.4%	94.7	23.7%[46.1 µM]	?
CCN(CC)CCn1c(=N)n(CCOc2ccccc2Cl)c2ccccc21	·	?	-98.9*	?	?
CC1=CC(=O)C=C(C)C1=NOS(=O)(=O)c1ccccc1	?	14.1µM*	-97.5*	10µM*	?
O=C(Cn1cnc2ccccc21)N/N=C/C(Br)=C/c1ccccc1	-25.4%	?	-66.3*	-18.2%	-18.5%
COc1cccc2sc(NN)nc12	-3.1%	32.6%	29.1	22.5%	-0.8%[46.1 µM]
Cc1cccc(OCC(=O)Nc2ccc3c(c2)nc(CCN2CCN(c4ccccn4)CC2)n3C)c1	6.31µM*	31.6µM*	+	·	·
COc1ccccc1CNC(=O)c1ccc(N2Cc3cccc(OC)c3Oc3ncccc32)s1	·	-26.2%	5.9	-15.1%[46.1 µM]	·
CCC1C(=O)NCCN1Cc1ccc2c(c1)CN(Cc1ccc3c(c1)OCCO3)CCO2 (stereo not given)	·	-3.3%	·	·	·
CCOc1ccc(NC(=O)c2cccc(N3CCCS3(=O)=O)c2)cc1	·	-0.9%	9.4	23.2%[46.1 µM]	·
Cc1ccc(S(=O)(=O)c2nc(S(C)(=O)=O)sc2N2CCCCCC2)cc1	1.7%	25.7%	?	·	·
O=c1cc(CO)oc(CN2CCN(c3cccc(C(F)(F)F)c3)CC2)c1O	6.9%	-18.0%	39.1	11.6%	-15.5%
Cc1ccc(-c2cc(C(=O)Nc3sc4c(c3C(=O)NCc3ccco3)CCC4)[nH]n2)c(O)c1	-6.8%	25.1µM*	-6.7	4.0%	0.6%
Cc1ccc(-n2[nH]c(C)c(C=Nc3ccc4[nH]c(=O)[nH]c4c3)c2=O)cc1C	?	?	12.7	?	?
CC(=O)N1CCCc2cc(S(=O)(=O)N3CCCC(C(=O)N4CCN(c5ccccc5F)CC4)C3)ccc21 (stereo not given)	·	15.8µM*	?	?	·
CC(C)c1ccc(C(C)NC(=S)NC2CCCCC2)cc1 (stereo not given)	11.2µM*	?	-88.7*	·	·
CCn1c(=O)c2cc(C(=O)NCCCN3CCC(C)CC3)sc2c2ccccc21	·	-6.9%	-76.1*	?	?
O=C(O)[C@H]1CC(=O)N(Cc2cccs2)C1	·	·	·	·	9.5%
O=C(NCCc1ccccc1)C(=O)NCC1CCCN1S(=O)(=O)c1ccccc1 (stereo not given)	?	-19.4%	-28.4	?	11.2µM*
Cn1cc(C(=O)N/N=C/c2ccc([N+](=O)[O-])cc2)c2ccccc21	3.6%	6.5%	-15.8	7.0%	?
Fc1cccc(Cl)c1-c1nnc2ccc3ccccc3n12	10µM*	-7.8%	-84.0*	·	·
CC(C1CC1)N(Cc1ccccc1)C(=S)Nc1ccccc1 (stereo not given)	-4.5%	-4.7%	-14.7	?	-0.7%[46.1 µM]
Cc1ccc(Nc2nc(N)nc(CN3CCN(Cc4ccc5c(c4)OCO5)CC3)n2)cc1Cl	31.6µM*	?	-19.9	-18.8%	?
